Rows were chosen to be rich in hits. Some 7.1% of all compounds tested hit in one or more screens of this group.
ELG1 DNA repair: blocks ELG1-dependent DNA repair in HEK293T cells; HEK293T ELG1-luciferase reporter, luminescence, 16 h; DNA damage induced by 5-fluorouridine; Potency, µM (series often up to 46.1 µM), for the others: at the top dose activity change, negative = inhibition, hits mostly inhibitors; AID 504467; 330,000 tested, 2.3% active; note: % is set by controls: 0 for no effect and ±100 for the full control effect; nearly all actives have a fitted effect of over 55% in size
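Step one: seed 2,000 cells per well. Step two: pin-transfer compound or DMSO alongside 5-fluorouridine. Step three: incubate 16 hr, 37 °C, 5% CO2. Step four: add ONE-Glo, wait 30 min, read luminescence.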
MCF10A rerep: induces DNA re-replication in MCF 10a normal breast cells | 350,000 tested, 2.9% active | Potency, µM (top dose mostly 46.1 µM), inactives show top-dose activity, positive = re-replication, hits mostly activators | AID 624296 | MCF 10A DNA re-replication, Hoechst nuclear intensity, 48 h; note: % of control where 0% means no effect; nearly all actives have a fitted effect of over 50% in size
p53 reactivator: mutant p53 re-activation in reporter cells; Potency, µM (highest dose often 92.2 µM), for inactives: at the top dose activity change, positive = activation, actives largely listed as activators; H1299 p53-A138V BP100-luciferase reporter, luminescence, 24 h; AID 504706; 320,000 tested, 0.063% active; note: % of control where 0% means no effect; nearly all actives have a fitted effect of over 45% in size
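H1299 (p53-null), stable ts p53-A138V + BP100-Luc; 1000 cells/well, Opti-MEM/10% FBS; cpd 4 pt, 1:5; 24 h, 37 deg C, 5% CO2; detection reagent 10 min RT; luminescence.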
A-T KAP1 phos: candidate therapy for ataxia-telangiectasia; Potency, µM (doses to about 57.5 µM), for the others: at the top dose activation, hits mostly activators; AID 485349; 320,000 tested, 0.19% active; F2112 A-T fibroblasts, KAP-1 phosphorylation AlphaLISA; neocarzinostatin DNA damage 30 min before lysis; note: % of control where 0% means no effect; nearly all actives have a fitted effect of over 45% in size
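hTERT-immortalized A-T patient fibroblasts (F2112), 500 cells/well in OPTI-MEM, 1% FBS, got compounds for 60 min, then NCS for 30 min at 37C. Lysates were then assayed for phospho-KAP-1 by AlphaLISA (anti-pKAP1 donor, anti-KAP1 acceptor beads), 6 hr at 25C.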
ELG1 genotox: genotoxicity induction in ELG1-luciferase HEK293T cells; Potency, µM (highest dose often 46 µM), without a hit: top-dose activity change, positive = activation, most hits filed as activators; 330,000 tested, 1.3% active; HEK293T ELG1-luciferase reporter, luminescence, 16 h; note: % of control where 0% means no effect; nearly all actives have a fitted effect of over 60% in size
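Step 1: seed 2,000 HEK293T ELG1-luciferase cells per well. Step 2: add compound or DMSO, incubate 16 hr at 37 °C. Step 3: ONE-Glo, 30 min at room temperature, read luminescence.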
SW480 rereplic: induces DNA re-replication in SW480 colon adenocarcinoma cells; Potency, µM (titrated, usually from 46.1 µM), without a hit: at the highest dose re-replication activation, hits mostly activators; SW480 DNA re-replication, Hoechst DNA content imaging, 48 h; 340,000 tested, 1.8% active; note: % of control where 0% means no effect; nearly all actives have a fitted effect of over 55% in size
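Compounds, transferred as 23 nL by pin tool, were incubated with cells for 48 hr; DNA content per nucleus was then quantified by Hoechst staining and fluorescence plate imaging.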
* hit, by the source's call; ? = inconclusive; . = no result shown; [ ] = another dose, or the depositor's remark. Calls come from the whole dose curve; as a rule, active = well fitted curve in the direction sought with a large enough effect; inconclusive = small, poorly fitted or top-dose-only effect, or another doubt; inactive = no such curve, though single readings can be large; an effect the other way counts as inactive or inconclusive. Potency is the fitted concentration of half-maximal effect.

SMILES	ELG1 DNA repair	MCF10A rerep	p53 reactivator	A-T KAP1 phos	ELG1 genotox	SW480 rereplic
Cc1ccc(C)c(Oc2coc3cc(OCC(=O)Nc4ccccc4C(C)C)ccc3c2=O)c1	26µM*	.	-8%	-1%	-7%	.
Cc1ccc(C(=O)N(CC(C)C)c2c(N)n(Cc3ccccc3)c(=O)[nH]c2=O)o1	14%	2%	2%	3%	1%	-39%
CCOC(=O)c1c(C)[nH]c(N=Nc2ccccc2)c1C	?	?	14%	.	12µM*	2%
O=C(CC(Sc1ccc(Br)cc1)C(=O)O)c1ccc(F)cc1 (configuration not stated)	6%	23µM*	2%	-16%	-10%	?
COc1cccc(NC(=O)c2cccs2)c1	?	-7%	?	5%	16µM*	-6%
O=C(CCCOc1ccc(Cl)cc1Cl)N/N=C/c1ccccc1	9%	?	10%	-5%	-2%	1.6µM*
COCCn1c(SCC(=O)N2CCCCCC2)nc2c([nH]c3ccccc32)c1=O	-17%	11%	-3%	20%	-2%	-1%
O=C(CSCc1ccccc1)N1CCN(S(=O)(=O)c2cccc(F)c2)CC1	14%	-5%	3%	-2%	0%	-6%
CCCc1cc(NCC2CCCO2)n2c(nc3ccccc32)c1C#N (configuration not stated)	23µM*	16µM*	-2%	19%	-15%	?
N#CCC(=O)Nc1ccc(C(=O)OCc2ccccc2Oc2ccccc2)cc1	-13%	21µM*	-3%	0%	-4%	?
O=C(CCc1ccco1)CCc1ccco1	.	-1%	.	.	.	-12%
NCCC(O)(P(=O)(O)O)P(=O)(O)O	.	1%	.	.	.	-5%
Cn1cc(C(=O)NS(=O)(=O)Nc2ccc(Br)cn2)c2ccccc21	?	-2%	22%	6%	8%	-34%
Cn1c(NCCc2ccccc2)cc(=O)n(C)c1=O	8%	4%	11%	7%	-1%	-7%
Cn1c(=O)c(NCCc2ccccc2)c2c3c(cccc31)C(=O)c1ccccc1-2	21µM*	5.8µM*	-8%	?	-17%	18µM*
N#CC1C(=O)NC(=O)CC12CCCCC2 (configuration not stated)	.	4%	.	.	.	-6%
CCOc1cc(N2CCOCC2)c(OCC)cc1NC(C)C(=O)N1CCC(C)CC1 (configuration not stated)	9.2µM*	-1%	-1%	-1%	-4%	0%
O=S(=O)(Nc1ccc(Cl)cn1)c1cccs1	-6%	5%	1%	-11%	0%	-10%
CC(/C=C1\SC(=Nc2cccnc2)NC1=O)=C\c1ccccc1	-18%	1.6µM*	13%	-17%	-7%	22%[9.22 µM]
O=C(N[C@H]1C/C=C\C[C@@H](CC(=O)N(CCO)Cc2ccccc2)C(=O)N[C@H](Cc2c[nH]c3ccccc23)COC1=O)OCC1c2ccccc2-c2ccccc21	21µM*	-2%	-1%	1%	-5%	0%
CN(C)c1ccc(/C=N\NC(=S)SCN2C(=O)C3CCC(C)(C2=O)C3(C)C)cc1 (configuration not stated)	?	7.3µM*	?	-5%	1%	?
CCCCn1c(SCC(=O)NC2CCCC2)nnc1-c1ccco1	6%	1%	-5%	-3%	7%	-4%
COc1cc(CN2CCN(Cc3ccc([N+](=O)[O-])cc3)CC2)c([N+](=O)[O-])cc1OC	18µM*	5%	1%	2%	-8%	14%
O=C1/C(=C\c2ccccc2)CCC/C1=C/c1ccccc1	.	15µM*	.	.	.	?
CC12CC(c3ccccc3O1)N(C(=O)c1ccco1)C(=S)N2c1ccc(F)cc1 (configuration not stated)	-5%	12µM*	-15%	4%	-5%	12%
SMILES	ELG1 DNA repair	MCF10A rerep	p53 reactivator	A-T KAP1 phos	ELG1 genotox	SW480 rereplic
COc1cc(NC(=O)c2cc(-c3ccccc3)on2)cc(OC)c1OC	?	?	.	6%	-8%	0%
Cc1ccc(NC2CCCN(C(=O)CSc3ccccn3)C2)cc1C (configuration not stated)	2%	-3%	-3%	-5%	-4%	5%
CC(C)(C)CN1CCN(Cc2c[nH]c3ccccc23)CC1CCO (configuration not stated)	-7%	6.5µM*	.	4%	-3%	0%
COC(=O)COc1ccc(C(=O)Cn2c(NCCCO)nc3ccccc32)cc1	.	3%	.	.	.	-17%
Cc1cc(C)c2c(N)c(C(=O)Nc3cccc(C)c3C)sc2n1	-29%	16µM*	21%	-6%	5%	12µM*
Cc1c(C(=O)Nc2ccccc2)csc1-c1ccccc1	?	-31%	?	3%	3.7µM*	5%
Cc1ccc(S(=O)(=O)Nc2cccc(-n3cnnn3)c2)cc1C	-2%	0%	-6%	-1%	0%	3%
COc1ccc(-c2ccc(-c3noc(-c4ccccc4)n3)c(OC)n2)cc1	?	1%	7%	11%	?	?
Cc1ccccc1NC(=O)Cc1nc(COC(=O)c2cc(Br)ccc2O)cs1	-17%	16µM*	-5%	-2%	0%	-6%
CC(C)C(=O)NC(=S)Nc1ccc(S(=O)(=O)NC2CCCCC2)cc1	12µM*	-10%	-11%	9%	-7%	6%
NC(N)=NCC1COc2ccccc2O1 (configuration not stated)	.	-3%	.	.	.	-1%
CNc1oc(-c2ccccc2Cl)nc1P(=O)(c1ccccc1)c1ccccc1	20%	19%	-4%	13%	4%	-3%
c1ccc(CCc2nc(-c3cccnc3)no2)cc1	?	-5%	?	13%	?	1%
O=S(=O)(NCc1nnc2ccccn12)c1ccc(F)cc1	-3%	3%	-5%	2%	-3%	0%
COc1ccc2nc(SCC(=O)NCC3CCCO3)c(C#N)cc2c1 (configuration not stated)	?	23µM*	19%	3%	6%	-4%
O=C(CSc1cccc2cccnc12)N1CCCC1	?	12µM*	-26%	5%	-2%	?
